Each compound was assayed against Shiga toxin 2 (Escherichia coli O157:H7) (UniProt P09385+P09386) (assay: E. coli 0.157:H7 Shiga Toxin SOP - stx2 screening assay). Conditions: 30 µM.
Format: functional
Set-up: scale not given: direction of the effect not stated beside the values
Work on CC1CCN(CCNC(=O)c2cncnc2C(C)C)CC1 yielded a Percent Effect of -18.7%. Cc1ccccc1OCCC(=O)OC(C)C(=O)Nc1sccc1C(N)=O (stereo not given) showed a Percent Effect of -38.1%. Cc1cccc(-c2ccc3nc(C4CCN(CC5CC5)CC4)nn3c2)c1 gave a Percent Effect of -31.4%. Work on CCCNC(=O)Nc1cc2c(cc1SC)OCCO2 yielded a Percent Effect of -0.581%. Cc1nn(-c2ccccc2)nc1C(=O)N1CCCC1c1cnn(C)c1 (stereo not given) was tested, and the Percent Effect was 18.4%. With CCN(CC)S(=O)(=O)N1CCCC(c2cccc(C(=O)O)c2)C1 (stereo not given) the Percent Effect was 9.71%. In the case of O=C(NCCOc1cccc(Cl)c1)C1CC(=O)N(CC2CC2)C1 (stereo not given), the Percent Effect is reported as -10.5%. Compound CCCc1n[nH]c(C2CN(C(=O)c3cc(F)ccc3OC)CCO2)n1 (stereo not given) has a Percent Effect of 29.8%. For CCn1ccnc1CN1CCN(C(C)C(=O)N2CCC(C)CC2)CC1 (stereo not given), the Percent Effect was -22.7%. In the case of Cc1cccc(C(=O)N2CCC(Cc3cnc4[nH]ccc4c3)CC2)n1, the Percent Effect is reported as 5.08%. In the case of COc1cccc2cc(CNCc3ccnc(N4CCOCC4)c3)oc12, the Percent Effect is reported as 26.8%. Clc1ccccc1-c1nc(CNC2CCc3ncnn3C2)cs1 (stereo not given) showed a Percent Effect of -6.39%. CNC(=O)C1(CCCc2cccnc2)CCCCN1 (stereo not given) was tested, and the Percent Effect was 0.867%. In the case of O=C(NCC1CC1)N1CCN(Cc2ccc3c(c2)OCCO3)CC1, the Percent Effect is reported as 16.2%. Compound CC(C)c1noc(CCCC(=O)N2CCN(Cc3ccncc3)CC2)n1 has a Percent Effect of -20.6%. Work on Cc1noc([C@H]2C[C@H]3OCC[C@H]3N(S(=O)(=O)C3CC3)C2)n1 yielded a Percent Effect of 19.9%. With CNc1cc(C)nc(C2CN(Cc3cc[nH]n3)CCO2)c1 (stereo not given) the Percent Effect was 13.3%. Compound COCCNC(=O)CN1CCN(c2nc(C)cs2)C(C)C1 (stereo not given) has a Percent Effect of -15.9%. In the case of COc1cc(C)nc(N2CCN(C(=O)c3ccc[nH]3)CC2)n1, the Percent Effect is reported as 11.2%. Compound O=C(c1cscn1)N1CCC[C@]2(C[C@H](OCC3CC3)CO2)C1 has a Percent Effect of -17.4%. CCN(Cc1ccco1)C(=O)c1cc(OC)c2c(c1)OCCO2 showed a Percent Effect of -2.41%. Work on COc1ccc(CNC(C)c2ccc3[nH]c(=O)[nH]c3c2)cc1 (stereo not given) yielded a Percent Effect of -13.7%. With O=C(c1ccsc1)N1C[C@@H]2C[C@@H](c3nnc(C4CC4)o3)O[C@@H]2C1 the Percent Effect was -18.3%. COc1nn(C)cc1C(=O)N1CCC(c2nnc(C3CC3)o2)CC1 was tested, and the Percent Effect was -8.92%. Work on Cc1cn2c(n1)CCC(NC(=O)c1ccc(CS(C)(=O)=O)cc1)C2 (stereo not given) yielded a Percent Effect of -16.5%. Work on O=C1CC(c2ccncc2)C2(CCN(C(=O)c3ccc[nH]3)CC2)N1 (stereo not given) yielded a Percent Effect of -8.09%. In the case of CC(C)c1nnc2n1CCN(Cc1csc(CC(=O)N(C)C)n1)C2, the Percent Effect is reported as 18.3%. Compound COc1ccc(CNC(=O)N2CCC(Cc3cnn(C)c3)C2)cc1C (stereo not given) has a Percent Effect of 18%. With O=C(Cn1cccnc1=O)NC(Cc1ccsc1)c1ccccn1 (stereo not given) the Percent Effect was -4.55%. With Cc1nc(C)n(C2CCCN(C(=O)Cc3cccnc3)C2)n1 (stereo not given) the Percent Effect was 1.27%. Work on Cc1cc(C)n(CC2CCCN2C(=O)c2ccc3[nH]nnc3c2)n1 (stereo not given) yielded a Percent Effect of -26.6%. CNC1CCCN(Cc2noc(C3CC3)n2)C1 (stereo not given) was tested, and the Percent Effect was -5.27%. For COc1cccc(S(=O)(=O)NC2CNC(=O)C2)c1 (stereo not given), the Percent Effect was 3.09%. With c1cnc(NCc2noc3c2CN(C2CCOCC2)CC3)nc1 the Percent Effect was -7.78%. Work on CS(=O)(=O)c1ccc(C(O)CN2CCC(c3ccn[nH]3)CC2)cc1 (stereo not given) yielded a Percent Effect of -3.06%. In the case of COc1cccc(-c2noc(C3CCN(Cc4cn(C)nc4C)C3)n2)c1 (stereo not given), the Percent Effect is reported as -38.8%. For COc1ccc(C(=O)N2CCC(Nc3ccc(C)nn3)CC2)c(F)c1, the Percent Effect was -6.61%. O=C(NCCN1CCOCC1)c1n[nH]c(=O)c2ccccc12 showed a Percent Effect of -29.3%. Work on Cc1nccn1C1CCCN(C(=O)c2ccc3c(c2)nnn3C)C1 (stereo not given) yielded a Percent Effect of 16.2%. Work on Cn1cc2c(n1)C(COCC1CC1)CN(Cc1ccccn1)C2 (stereo not given) yielded a Percent Effect of 9.17%.

Source: ChEMBL document CHEMBL3988442, “University of Dundee, Small-Polar-MMV Screening Library” (2021)
